Test results as given in PubChem BioAssay AID1508600 (Functional Genomics Laboratory (NCATS/FGL), 2020).
In all, about 53,000 sequences went through this assay and about 3,700 (7%) were called active. This excerpt belongs to a sample that is enriched for actives. A number with no mark means an inactive call.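 Rule for the calls: active = gene knockdowns whose robust z-score for IL-1 alpha signal is at least 2 or at most -2, so actives lie on both sides; inactive = the rest.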

experiment: Components of the Cytosolic LPS Sensing Pathway: Gene Identification via Genome-wide siRNA Screen; conditions: RAW264.7 macrophages, IL-1a HTRF, actives lie on both sides, screened at 100 nM (by protocol), cells primed 5 h with Pam3CSK4 first
Source text: Non-canonical inflammasome activation by cytosolic LPS is a critical component of the host response to Gram-negative bacterial infection, however we lack a comprehensive understanding of the cellular processes that control this pathway. Here we describe a genome-wide siRNA screen to identify genes regulating the mouse macrophage IL-1 alpha response to cytosolic LPS.
RAW264.7 cells were maintained in complete DMEM media, comprising DMEM with 4.5 g/L glucose, 10% FBS (Gemini Bio-Products, West Sacramento, CA), 2 mM Glutamine (Lonza) and 20 mM HEPES (Lonza), hereafter complete DMEM.
The RNAi screen was conducted in 384-well format using the Ambion Silencer Mouse Genome siRNA Library (#4391425), which consists of three unique, nonoverlapping, nonpooled siRNAs for each of 17,000 gene targets. siRNA reagents ([…]) were stamped into 384-well white flat-bottom microplates (Corning, 3570) using a Velocity11 VPrep liquid handling system (Agilent) integrated into a BioCel robotic platform (Agilent) in columns 1-22, leaving columns 23-24 empty for negative (Ambion, Negative control #1) and positive (mouse Casp4) controls, respectively. The median value of each plate's negative control column was used to normalize sample wells, and the positive control was used to assess transfection efficiency and assay performance.
Lipofectamine RNAiMAX Transfection Reagent ([…]; Invitrogen) was added in […] serum-free, antibiotic-free media to plate wells using a Thermo Scientific Matrix WellMate and Microplate Stacker. Plates were incubated for 45 min at room temperature to allow for the sufficient formation of siRNA-lipid complexes. Cells were seeded at a density of 1x10^4 cells per well in 20 microL media containing 20% (vol/vol) FBS without antibiotics. The final concentration of siRNA in each well was 100 nM. Cells were cultured for 48h at 37 degrees C in 5% CO2 before addition of […] of TLR ligand Pam3CSK4 for 5 hours. The medium was then removed, replaced with […] growth media and cell were transfected with […] of LipidA and TransIT-TKO (Mirus) for 24 hour. At the end of the LipidA treatment, […] of supernatant was transferred to a 384 Greiner Bio-one non-binding low volume plate and […] of IL-1a HTRF reagent (Cisbio, 62MIL1APEH) was added and incubated at room temperature overnight. The plates were read on an EnVision plate reader (PerkinElmer). Cell viability was measured by adding 20ul Cell Titer Glo to the original plate and running a luminescence read on the EnVision. The quantified IL-1a signal for each siRNA gene-targeted well was divided by the median of the negative control wells and multiplied by 100 to achieve a negative control normalized value for each well/siRNA. This normalized value was then used to generate a robust z-score by first taking the log of each value and then by subtracting the median and dividing by the […].

Sequence | z-score
GCACCUCUUGGACAAAAUUTT against Tsc1 | -1.59
GCGAUUGUCCAAGAAUUCCTT against Crcp | 0.822
GGAUUUAAGUGCCCGGUAUTT against Znrf2 | 1.34
GAAAUUUCCUAGAUGACUCTT against Vmn1r199 | -0.447
GCUUUUCACAUGAUGUGUUTT against Klrb1a | -0.5
GCUCAGGAAUUUGACACCATT against Adgrl3 | -1.33
GGCAUGGACAUUGAUGACATT against Dnajb1 | -0.834
GGUCAUCAGCUUGUAACCATT against Mmadhc | -1.37
CGACCAGAGUUAUCUGAAUTT against Ctf2 | 2.2 (active)
GCAGGGAUCUGCUAAGCUATT against Hey1 | -0.953
CGUGUGGUGUUGGUAUCAGTT against Spaca1 | 0.853
GCAAUGUGAGAAUUUUAACTT against Psg26 | 2.03 (active)
AAAGCGCAUUCACAAAAAUTT against Olfr1453 | 0.197
CGUACAAAGGUAGUAUACCTT against Pi4k2a | 1.1
GGACCAGCUGAAGAUGGGATT against Pced1b | -1.1
GCAUAAAGCACCCGGAGAGTT against Zbtb32 | -1.53
GGCUUGAUCUUCGUAGUGGTT against Arf1 | 0.132
CCCUUGCUAGUCCUUCUAUTT against Bora | -0.65
GGAAUUUGUGACCAACUAUTT against Rbm4b | 1.07
GGACUUCAAGGACUUCUACTT against Crtap | 0.112
GCUUCCUAGAUCAUGACUGTT against Ube2g2 | -0.318
GCUAGAGGAGUUUCUAAACTT against Clu | 0.0975

Sequence | z-score
GGCUGUGCGUGUUACAAAATT against Erlin1 | 0.501
GGCAAAUCUGAACAACAUUTT against Agt | 1.16
GCCCAAAUGAGACUACUUUTT against Ces1e | -1.24
GGCCACAAUGGAUCAGAUGTT against Gldn | 1.53
GGAGAAAAUCAAACCAGAUTT against Ddx19b | 0.823
GGAUGCAUUUUUUCUGGAATT against Nop53 | 0.85
CCCAUCAAUAUCAUAUCCATT against Car7 | -2.34 (active)
GCGGUUUCUUACCAAUAACTT against Cyp1a2 | 0.984
GCUGGACAUCGACUUUGGATT against Prnd | -1.54
CCACCACAGCUGAAGUCAGTT against Fen1 | -1.08
GGUGAAGAAAGCGGAAAAGTT against Cstf3 | -0.19
GGUGUUUGCCUCAGAAAUCTT against Cdk17 | -0.676
GGAGAUUUACUGCUCGCUGTT against Pik3r6 | 0.0343
CCACGCUACAUGCAAUGGCTT against Itpka | 0.0149
GGUAUCAGGUACCAACGACTT against Cpne6 | 0.768
CGAAUACUACGCCAAGAUUTT against Abca2 | -0.867
GGCUCUGUGUUGGUAAUGATT against Yipf1 | -0.538
GGUCUACAACCAAAUCUGCTT against Clec7a | -0.531
GGACAGACAAAUACAAGAGTT against Tmco1 | 0.428
GGAGAAGAUGUGGAGACAUTT against Edf1 | -1.3
UGCAAUCCGGAUCAAACGUTT against Cebpb | -2.03 (active)
GGCUCACAUUGUAACUUAGTT against Krtap5-2 | 1.41

Sequence | z-score
GGACCCAUGAGGUUAACUUTT against Tbc1d22a | 0.922
CCCACUAAGGAGAUCAGUUTT against Lasp1 | 1.32
CCAAUCUGAAGUGCUACUATT against Trim42 | 0.368
GCUGAAAGAUUUACUGCCCTT against Bhlhe41 | 2.95 (active)
GCGACAACUGUGAUAUACCTT against Liph | -0.485
GGAAAAGCCUACUUCAAAATT against Efcab7 | 0.9
GGCAAGGUCAAGGACACCATT against Tcp11 | -0.77
GGAACAACUUGAUACCUCUTT against Trim44 | -0.89
GGAUUUUGCCUAAAAUACATT against Sephs1 | 0.179
GGAAGUACAAACUACUAGUTT against Mcmbp | -0.393
GGGCCAUUGUCAAGGUGAUTT against Olfr632 | -0.408
GGAUGGAGAGAACUACUUATT against Gltpd2 | 0.999
GCAUUGAGAUGAGAGCCUATT against Uroc1 | -0.167
GGUAAAAAACCAAGAACAATT against Ednrb | 2.17 (active)
GGACACUUCCAUGUGCUACTT against Cep19 | 2.14 (active)
GGAGCAGAUGAGAUCCAAGTT against Cdc42se1 | -0.256
GAUGGUCAUUGAUGUCCUUTT against Rps24 | -0.694
CCCACUGGUUUGUUUAAACTT against Hbegf | 0.555
GGACAAGUCAAUUUGUUGGTT against Zfp36l1 | 0.277
CGAAGAAAACCAUAAGGACTT against Bdnf | -0.876
GGCGAUAGACGAGUAUCAGTT against Aida | 0.41
GCUAAACCCAAAAACACAATT against Sim2 | 1.04

Sequence | z-score
GCUGCCACUGGACACAUAATT against 4930591A17Rik | -0.0198
GGAACUGGGAGACCUAUAATT against Angptl2 | -2.01 (active)
GCAGAAGUGCUAUUCUUGUTT against Cnbp | 0.108
GGAAGAAUCGCUGCUACCGTT against Mrpl20 | 1.06
GGAAGUCAUUAUGUGAUCCTT against Nfyb | -0.404
GGAAAAACUGCUAGAUCUATT against As3mt | 1.49
CCACCUUGUUGAGUGGCACTT against Smarcd3 | -0.177
GCCAAAUAUUAUUCCUACATT against Sec63 | -0.282
CGUACUAUAGUAAAUCCAGTT against Clk1 | 2.4 (active)
CCAUUCCUACAGCAUGCGUTT against Slc27a1 | 0.523
GCCUUUGUGGACCAUCCAATT against Thy1 | -0.954
GGAAAUCCUGGGACAGAACTT against Htatip2 | -2.42 (active)
GGUAUUCUAUAAGCUCCUUTT against Dennd1a | -2.07 (active)
GUAUGACCAGAAGAAAAAGTT against Lrrc72 | -2.19 (active)
GGAAUUCGUAAAGAUUGCATT against Esrp2 | -0.158
GGAUUAGAAUGUCAUGUCUTT against Ddx20 | -1.28
GGCCUGCUACUUUUGAUGCTT against Olfr166 | 0.0524
GGGAGAUGUUUGUUUUCAATT against Mmp16 | 3.52 (active)
GGAGUACGAGCAAAUGGUGTT against Nfkbia | 0.5
GGAUUCCAGAGAAAUGUGATT against Lrrc66 | -2.62 (active)
GGAGUACCUGUGGUGCAUUTT against Ahcy | 0.213
GUGUCAACCUAAGCUUGGCTT against Tlx3 | -1.19

Sequence | z-score
GGAGGUUUUCCGAAGUAUUTT against Pnpt1 | 1.2
GGUUCUCUACAAAGUAAGUTT against Slc35e1 | -0.0459
GGUCCAUGGGUAAGAGGAUTT against Vmn1r43 | 1.2
GGAAUUGACUUUAAGACAATT against Boll | -0.413
GGCUUUCGUUUACAACAAGTT against Naglu | -0.414
CGAGGGAAUGCACUACAACTT against Chpf | 2.16 (active)
GGCAUCACACAGGAGAAAATT against Ppp1r16b | -0.391
GGAUGUCUAACCCAAAUAGTT against Ly6e | 2.74 (active)
GGUUGUAUUGGAUAUCAAGTT against Ceacam2 | 0.953
CCUUUAGGUACCACGAGUGTT against Large2 | -0.965
GGAGAGGAGACACAUCAGUTT against Gnpat | -0.067
GGUUGGUAGGCUUUGGUGUTT against Notum | 0.657
GGCAAUGGUUCAGCAGUGGTT against Eef1e1 | -0.564
GGACUGUGACAUAUUCUUUTT against Zfp54 | 2.74 (active)
GGAACUGAAUGCGGAAUUCTT against Chil1 | 0.261
CCUACGUCCAGUAGUGCAGTT against Ahdc1 | 1.43
GGUUCCUAUACCCAACGGUTT against Mrgpra7 | -1.07
GCACCUUAAUUCUUCGCCATT against Amigo2 | -0.638
AUCUGUUCCGGAGGAAUUUTT against 1700029I15Rik | 3.85 (active)
